High-throughput results (PubChem BioAssay)
Compounds with a hit are over-represented: about 3.7% of the library has one in this group of screens.
S2 tox – cell viability loss in ATXN counter-screen; S2 cells (HEK-293 line with an ATXN2-luciferase reporter) viability, CellTiter-Fluor protease fluorescence, 24 h; Potency, µM (titrated, usually from 56.7 µM), hits mostly cytotoxic; hit rate 0.49% among 400,000; AID 651635; further: nearly all actives have a fitted effect of over 40% in size
HepG2 viability – counter-screen for TGF-b inhibitors: cytotoxicity in HepG2 cells | Potency, µM (series often up to 46.1 µM), for the others: at the highest dose activity change, negative = cytotoxicity, actives largely listed as cytotoxic | HepG2 CAGA-GFP viability, ATP luminescence, 18 h | hit rate 0.76% among 410,000
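CellTiter-Glo luminescence gave cytotoxicity after 18 hours at 37 degrees C. The cells were HepG2 CAGA-GFP in 1% FBS DMEM, stimulated with 500 pg/mL TGF-beta after compound addition. %Activity was normalised to no-cell wells (complete cell-killing) and DMSO (no toxicity), and curves were fitted and classified.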
ATXN2 expr inh – ATXN2 expression inhibition; HEK-293 ATXN2-luciferase reporter, luminescence, 24 h; Potency, µM (series often up to 57 µM), inactives show top-dose activity change, negative = inhibition, hits mostly inhibitors; hit rate 0.72% among 360,000; further: on the % scale 0 is the no-effect control and ±100 the full control effect; nearly all actives have a fitted effect of over 55% in size
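ATXN2-luciferase reporter cells (luciferase flanked by upstream and downstream ATXN2 gene portions) were treated 24 h at 37 °C with compounds at up to 57 uM. SteadyGlo luminescence gave expression; GF-AFC fluorescence gave viability.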
GLP1R inv ag – inverse agonists of human GLP-1 receptor; Potency, µM (titrated, usually from 38.3 µM), without a hit: at the highest dose activity change, negative = inhibition, actives largely listed as inhibitors; P43220; AID 624417; HEK293 GLP-1R CRE-luciferase, luminescence, 24 h; GLP-1R form is constitutively active; hit rate 1.6% among 410,000; further: on the % scale 0 is the no-effect control and ±100 the full control effect; nearly all actives have a fitted effect of over 55% in size
Target sequence (P43220 whole entry, looked up): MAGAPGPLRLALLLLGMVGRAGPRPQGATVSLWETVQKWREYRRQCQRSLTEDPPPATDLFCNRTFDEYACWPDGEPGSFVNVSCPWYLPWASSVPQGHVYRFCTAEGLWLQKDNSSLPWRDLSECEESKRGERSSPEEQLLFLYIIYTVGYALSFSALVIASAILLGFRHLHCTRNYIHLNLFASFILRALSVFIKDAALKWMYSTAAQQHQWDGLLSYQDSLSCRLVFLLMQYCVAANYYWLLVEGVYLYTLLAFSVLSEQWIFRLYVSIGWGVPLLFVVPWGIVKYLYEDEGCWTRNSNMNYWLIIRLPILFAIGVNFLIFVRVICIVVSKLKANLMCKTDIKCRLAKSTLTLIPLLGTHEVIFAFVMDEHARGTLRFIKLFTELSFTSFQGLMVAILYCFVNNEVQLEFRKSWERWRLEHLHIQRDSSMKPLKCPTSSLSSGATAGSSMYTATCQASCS
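Assay principle: reduced luminescence from a cAMP-responsive reporter in HEK293 cells co-expressing a constitutively active GLP-1R. Conditions: 24 hr compound incubation, 37 deg C, 5% CO2.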
TGFb SMAD3 inh – TGF-b pathway inhibition; Potency, µM (series often up to 46.1 µM), for the others: at the top dose activity, negative = inhibition, actives largely listed as inhibitors; hit rate 1.2% among 410,000; HepG2 CAGA-GFP TGF-b/SMAD3 reporter, GFP fluorescence, 18 h; TGF-beta stimulated, 500 pg/mL final; further: on the % scale 0 is the no-effect control and ±100 the full control effect; nearly all actives have a fitted effect of over 65% in size
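HEPG2 CAGA-GFP, 1000 cells/well; 2 h settle, 37 C; cpd via pin tool; TGF-b 500 pg/mL final; 18 h, 37 C; GFP imaging ex488/em500-530; %Activity normalised to -TGF-b and +DMSO controls; CRC fit, curve class.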
GLP-1R agonist – activates the human GLP-1 receptor; P43220; HEK293 GLP-1R CRE-luciferase, luminescence, 4-6 h; cells express a hypersensitive GLP-1R form; Potency, µM (titrated, usually from 45.6 µM), for the others: at the highest dose activation, usual class: activators; hit rate 0.007% among 380,000; AID 624172; further: % of control where 0% means no effect
An asterisk follows results filed as active; i = inactive; ? = inconclusive; . = no result shown; ! = a repeat was not active. The call rests on the fitted dose curve; in most records, active means well fitted curve in the direction sought with a large enough effect; inconclusive means small, poorly fitted or top-dose-only effect, or another doubt; inactive means no such curve, though single readings can be large; an effect the other way counts as inactive or inconclusive. Potency means the concentration at half of the fitted maximal effect.

SMILES | S2 tox | HepG2 viability | ATXN2 expr inh | GLP1R inv ag | TGFb SMAD3 inh | GLP-1R agonist
O=C(Nc1ccc(Cl)c(-c2nc3ccccc3o2)c1)c1cccc2c(Cl)cccc12 | i | -2% | 12% | 1% | -19% | .
CN(Cc1ccccc1)C(=O)c1ccc2c(c1)N(Cc1ccc(Cl)cc1)C(=O)c1ccccc1S2=O (stereo not given) | i | 4% | 9% | 21% | 0% | 0%
Cc1[nH]n(-c2ccccc2)c(=O)c1/C=N/NC(=O)c1cccc([N+](=O)[O-])c1 | ? | -67% | 14µM* | 0% | ? | -11%
CCOc1ccc(CCNC(=O)c2cc3c(s2)-c2ccccc2OC3)cc1OCC | i | -35% | ? | -35% | -19% | -8%
Cc1cccnc1NCc1ccc(O)c2ncccc12 | i | -40% | ? | 2.8µM* | ? | 18%
Cc1coc2c1c(C)cc1oc(=O)c(CC(=O)NCc3ccc(Cl)cc3)c(C)c12 | . | -9% | . | 7% | -4% | .
CSc1nn(Cc2cccc(Cl)c2)c(N(C(C)=O)C(C)=O)c1S(=O)(=O)c1ccccc1 | ? | -64% | ? | 13µM* | ? | -4%
O=C(Nc1cc2c(cc1C(=O)c1cccc(Br)c1)OCCO2)c1ccccc1F | i | -13% | -5% | 8% | 5% | 18%
CC(=O)O[C@@H]1[C@@H](O)CN[C@@H]1Cc1ccccc1 | . | -18% | . | . | ? | .
COc1cc2nc(Nc3ccc(C)c(C)c3)nc(N)c2cc1OC | ? | -68% | ? | 10µM* | ? | 14%
CCc1cc(SC#N)cc(CC)c1NC(=O)CCl | ? | -81% | ? | ? | 7.9µM* | -12%
COc1ccc(C(=O)COC(=O)Cc2c[nH]c3ccccc23)c(OC)c1 | i | 9% | -10% | ? | ? | 9%
COc1ccc(-c2noc(C3CCCN(C(=O)c4ccccc4)C3)n2)cc1 (stereo not given) | i | -23% | 4% | ? | -20% | 3%
Cn1cc(CN2CCCC(C(=O)Nc3ccc(-c4cccc(F)c4)cc3)C2)cn1 (stereo not given) | 32µM* | -99% | . | 4.5µM* | ? | -2%
CC1(Cc2cccc(F)c2)C(=O)Nc2ccc(S(=O)(=O)NC3CCCCC3)cc21 (stereo not given) | ? | -27% | ? | -20% | -24% | 7%
Oc1cccc(C(Nc2nccs2)c2ccc3cccnc3c2O)c1 (stereo not given) | i | -26% | ? | ? | 14µM* | 1%
O=C(O)Cn1c(=O)n(Cc2ccc(Br)cc2F)c(=O)c2ccc(Cl)cc21 | i | . | 2% | . | . | .
COc1ccc(CCCNC(=O)C2Cc3c(-c4ccccc4)ccnc3O2)cc1 (stereo not given) | 18µM* | -32% | ? | ? | ? | -3%
COc1ccc(-c2nc(N=Nc3ccc(O)cc3)n[nH]2)cc1 | 8.9µM* | 3% | -8% | 9% | -11% | 0%
COC(=O)c1sc2cccc(F)c2c1S(=O)(=O)Nc1cc(C)c(Cl)cc1OC | i | -17% | -8% | ? | ? | .
O=C(c1cc(S(=O)(=O)N2CCCC2)c[nH]1)N1CCN(c2cccc(Cl)c2)CC1 | . | -20% | . | ? | ? | .
CCN(CC)CCSc1nnc2c3cc(C)ccc3n(Cc3ccccc3)c2n1 | 16µM* | -30% | ? | 13µM* | ? | 24%
Cc1ccc(C(=O)Nc2ccc3c(c2)OCCO3)c(C)c1 | i | -30% | 5µM* | ? | 10% | -5%
Cc1ccc(C(=O)Nc2ccc3ncccc3c2)cc1 | ? | -16% | -37% | ? | 0% | -5%
COc1cc(-c2c(OC)cccc2OC)cc2c1OCCN(Cc1cn[nH]c1-c1ccc(Cl)cc1)C2 | i | . | . | . | . | .
SMILES | S2 tox | HepG2 viability | ATXN2 expr inh | GLP1R inv ag | TGFb SMAD3 inh | GLP-1R agonist
CCC(=O)Nc1nc2ccc(S(C)(=O)=O)cc2s1 | i | -14% | 13% | 3% | -5% | -4%
CCOC(=O)N1CCN(Cc2nc3cc(NC(=O)CC(C)C)ccc3n2C(C)C)CC1 | . | 2% | . | ? | . | .
CN(CCCNC(=O)c1cc2c(Cl)nc3ccccc3c2s1)Cc1ccccc1 | ? | 16µM*! | ? | ? | ? | 29%
Cc1ccc2[nH]c3c(c2c1)CCCC3NC(=O)CCl (stereo not given) | ? | 18µM* | ? | ? | ? | 23%
CC(=O)NC(CC(=O)NNC(=O)COc1c(C)cccc1C)c1ccccc1 (stereo not given) | i | -1% | -3% | 2% | -27% | -2%
COc1cc(CNCCCN2CCOCC2)cc(Br)c1OCc1ccc(Cl)cc1 | . | -117% | 21µM* | ? | ? | -5%
COc1ccc(-c2nc(SCC(=O)NC3CCCC3)c(-c3ccc(F)cc3)[nH]2)cc1 | . | -35% | . | ? | 11µM* | .
CCOCCCNC(=O)c1[nH]c2cc(OC)ccc2c1Sc1ccccc1 | i | 4% | 3% | -10% | -5% | .
CC(C)OC(=O)CSc1nc(Cc2ccccc2)nc2ccccc12 | . | -36% | ? | 13µM* | ? | 15%
COc1ccc(CCNCC(O)COc2cccc(C)c2)cc1OC (stereo not given) | i | . | . | . | . | .
C=CC(=O)Nc1cccc(CN2C(=O)N(c3cc(OC)cc(OC)c3)Cc3cnc(NCCCCN(CC)CC)nc32)c1 | 20µM* | -71% | -20% | 7% | -7% | -1%
COc1ccc(-c2nc(CNS(=O)(=O)c3cccc(F)c3)cs2)cc1 | . | -22% | . | -29% | . | .
CC(C)=CCC/C(C)=C/Cc1c(O)ccc(C(=O)/C=C/c2ccc(O)cc2)c1O | 32µM* | -110% | ? | ? | ? | 12%
Cc1cc(C)c(S(=O)(=O)NC2CC(C)(C)NC(C)(C)C2)cc1Br | i | -35% | -32% | 11µM* | -9% | -1%
CC(C)[C@H](CO)N(Cc1cccc(F)c1)c1nc(Nc2cccc(Cl)c2)c2ncn(C(C)C)c2n1 | ? | -33% | -11% | 4µM* | ? | 2%
Nc1nc(NCCc2ccccc2)c2[nH]cnc2n1 | . | -37% | . | . | 1% | .
COC(=O)C1=C(C)N(Cc2ccc(C)cc2)C(=O)/C1=C\c1cc(OC)c(OC)c(OC)c1 | i | 16µM* | -11% | 4.5µM* | ? | 2%
CCN(CC)c1ccc(NC(=O)C2COc3ccc(OC)cc3C2)c(C)c1 (stereo not given) | ? | -34% | ? | ? | 8.9µM* | .
CC(C)NCC(O)COC1CCC(C(C)(C)C)CC1 (stereo not given) | i | -38% | ? | 7.1µM* | -4% | -4%
